The text below walks through data of PubChem BioAssay.

Assay [1] is described as follows: rapamycin-like changes in RPL19A-GFP expression – cell-based, S. cerevisiae, multiplex flow cytometry, primary screen (AID 1862; in the data active = percent of DMSO control GFP below about 86%;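 also: lower values mimic rapamycin by blocking the RPL19A rise seen in DMSO cells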). Particulars: S. cerevisiae RPL19A-GFP strain, flow cytometry fluorescence, 3 h; at 10 µM; stronger effect = lower value.
Assay [2] is described as follows: TOR pathway GLN3 branch reporter MEP2-GFP changes – S. cerevisiae, multiplex flow cytometry, primary screen (AID 1867;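 active = GFP response, as percent of the DMSO control, above the screen-wide mean plus 3 SD, about 139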;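 also: median GFP channel fluorescence of barcode-gated MEP2-GFP cells measured by flow cytometry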). The settings on record: S. cerevisiae MEP2-GFP strain, 3 h, at 10 µM, stronger effect = higher value, 100% means same as DMSO wells.
The nature of assay [3]: TOR pathway RTG branch CIT2 reporter changes – S. cerevisiae, GFP fusion, multiplex flow cytometry, primary screen (AID 1870;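 active = percent response above a set limit, the screen-wide mean plus 3 SD, cut at about 130% in these data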;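 also: barcoded CIT2-GFP strain pooled with four other GFP strains with rapamycin as positive control; median GFP fluorescence per well over plate mean of DMSO wells so 100% = DMSO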). Particulars: S. cerevisiae CIT2-GFP expression, 3 h, at 10 µM, stronger effect = higher value. In general terms: Flow cytometry measures light scatter and fluorescence of single cells or particles in a stream.
Assay [4] in a line: TOR pathway LAP4-GFP level changes – S. cerevisiae, multiplex flow cytometry, primary screen (AID 1873;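 active = GFP signal, as percent of the solvent control, above the screen mean plus 3 SD, about 149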). The settings on record: S. cerevisiae LAP4-GFP expression, 3 h, at 10 µM, stronger effect = higher value.
Assay [5] can be described thus: yeast AGP1-GFP level changes, GLN3 branch – cell-based, multiplex flow cytometry, S. cerevisiae, primary screen (AID 1887;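 active = GFP signal above the screen-wide mean plus 3 SD, that is over about 124.5% of the solvent control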;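 also: AGP1-GFP fusion strain of S. cerevisiae within a five-strain barcoded multiplex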). The settings on record: 3 h, at 10 µM, stronger effect = higher value.
A short description of assay [6]: reduced mouse 2C T cell binding to pMHC/ICAM-1 vesicles – MLPCN validation set, flow cytometry, LFA-1/ICAM-1 modulator project, pilot screen (AID 2523;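 active = response below a set limit, under 55% cells CD8-positive and vesicle-bound, and CD8 cells' 90th-percentile brightness under 279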;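 as to vesicle binding response: mean PE anti-B7-1 fluorescence of CD8+ cells relative to row control; 100% = QL9-loaded vesicles with DMSO vehicle in the same plate row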). The settings on record: 2C mouse CD8+ T cells, at 7 µM, stronger effect = lower value; double positive events: measured here: CD8+/vesicle+ event percentage.
Assay [7] addresses Integrin beta-1 (Homo sapiens) + Integrin alpha-4 (Homo sapiens) (UniProt P13612+P05556). Put plainly: alpha4beta1 integrin LIBS antibody binding reduction – U937 cells, HUTS-21 mAb, flow cytometry, validation set, VLA-4 allosteric modulator project, pilot screen (AID 2674;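 active = inhibition above 50%, about 3 SD of the validation set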;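 also: antibody binding induced by the VLA-4 ligand LDV present at three times its Kd; 0% = LDV ligand with antibody and no compound and 100% = antibody without LDV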). The settings on record: HUTS-21 LIBS mAb binding, at 6.7 µM, stronger effect = higher value, binding induced by LDV ligand.

Assay [8] is described as follows: calorie-restriction mimetic ROS inhibitors, yeast – validation compound set, pilot screen (AID 2706;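 active = superoxide response below 65% of plate, a cut near 3 SD across the whole screen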;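 also: yeast exposed to compound for one week at 30 degrees C before staining; 100% = mean of all compound wells on the same plate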). The settings on record: S. cerevisiae aging, superoxide DHE fluorescence; at 10 µM, stronger effect = lower value.
Assay [9] has as its target Beta-adrenergic receptor kinase 1 (Homo sapiens) (UniProt P25098). Put plainly: GRK2 binders displacing RNA aptamer, biochemical, validation, human GRK2, bead flow cytometry (AID 488806;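 active = aptamer binding inhibition above 30%, about 3 SD of noise from non-fluorescent compounds; inactive = inhibition at or below 30%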). The settings on record: bead-bound GRK2, FAM-aptamer displacement, at 10 µM, stronger effect = higher value.
The target of assay [10] is AP-2 complex subunit beta (Homo sapiens) (UniProt P63010). Put plainly: beta-arrestin/AP2 interaction blockers – biochemical, validation set, GST-AP2 beads, flow cytometry, pilot screen (AID 504541;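 active = inhibition above 54%, about 3 SD of non-fluorescent compounds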;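 also: AP2 carries R879A mutation and is captured from E. coli lysate; bead-bound FITC arrestin peptide fluorescence measuring arrestin peptide binding to AP2; 0% = DMSO wells and 100% = excess unlabeled arrestin peptide control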). The settings on record: FITC arrestin peptide, at 10 µM, stronger effect = higher value, AP2 beta2 appendage fragment, R879A mutant.
A short description of assay [11]: cytosolic pH regulators acting via V-ATPase – S. cerevisiae, pHLuorin, HTS validation (AID 504600; in the data active = response above about 15%;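 also: plate controls were DMSO for no effect and reference compound for full effect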). Particulars: V-ATPase proton transport, at 10 µM, stronger effect = higher value.
Assay [12] has as its system anti-desmoglein-3 scFv antibody binding to human DSG3. Put plainly: blockers of pathogenic pemphigus antibody–desmoglein-3 binding – biochemical, validation compound set, bead-based, flow cytometry, pilot screen (AID 588368;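 active = binding below the plate cutoff, the plate median minus 3 SD, with a reading above zero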;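 also: signal is the median channel fluorescence of bead-bound GFP antibody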). Particulars: Protein G beads, DSG3-Fc, scFv-GFP binding, at 10 µM, stronger effect = lower value.
A short description of assay [13]: Nile Red efflux blockade in pump-expressing yeast – validation compound set, multiplex, phenotypic, pilot screen (AID 588506;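 active = efflux inhibition above 0.42, the validation set average plus 4 SD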;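 also: Nile Red retained in cells so higher fluorescence means more efflux inhibition; 0 = negative control wells and 1 = enniatin B 25 µM full block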). Particulars: S. cerevisiae pump-expressing triplex, Nile Red efflux flow cytometry; at 10 µM; stronger effect = higher value; the pumps come from Candida albicans.
Assay [14] addresses ATP-binding cassette sub-family B member 6 (Homo sapiens) (UniProt Q9NP58). Put plainly: blockers of ABCB6-driven porphyrin uptake – K562-ABCB6 cells, flow cytometry, validation set, pilot screen (AID 588550).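 Also: 0% = DMSO wells and 100% = benzethonium chloride 70 µM positive control.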 Particulars: K562-ABCB6 porphyrin accumulation, 1 h, at 10 µM, stronger effect = higher value.
Assay [15] in a line: AML differentiation inducers, ER-HoxA9 marrow cells – cell-based, GFP/MAC1 double positive, flow cytometry, validation set, primary screen (AID 588685;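 active = differentiation response of at least 50%, scaled between solvent and reference control, from cells with both markers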;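 also: compound exposure lasts four days before antibody staining and flow analysis; 0% = DMSO wells and 100% = 5 µM fulvestrant positive control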). Particulars: stronger effect = higher value, normalized: vehicle 0, fulvestrant 100.

Molecules are shown by their SMILES. Results filed as inconclusive are left out. Calls of active or inactive are those of the source.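 The calls were made as follows, unless noted: active = inhibition above the screen-wide mean plus 3 SD, about 51%; inactive = the rest.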

Chain of Beta-adrenergic receptor kinase 1 (Homo sapiens) (P25098 whole entry, looked up): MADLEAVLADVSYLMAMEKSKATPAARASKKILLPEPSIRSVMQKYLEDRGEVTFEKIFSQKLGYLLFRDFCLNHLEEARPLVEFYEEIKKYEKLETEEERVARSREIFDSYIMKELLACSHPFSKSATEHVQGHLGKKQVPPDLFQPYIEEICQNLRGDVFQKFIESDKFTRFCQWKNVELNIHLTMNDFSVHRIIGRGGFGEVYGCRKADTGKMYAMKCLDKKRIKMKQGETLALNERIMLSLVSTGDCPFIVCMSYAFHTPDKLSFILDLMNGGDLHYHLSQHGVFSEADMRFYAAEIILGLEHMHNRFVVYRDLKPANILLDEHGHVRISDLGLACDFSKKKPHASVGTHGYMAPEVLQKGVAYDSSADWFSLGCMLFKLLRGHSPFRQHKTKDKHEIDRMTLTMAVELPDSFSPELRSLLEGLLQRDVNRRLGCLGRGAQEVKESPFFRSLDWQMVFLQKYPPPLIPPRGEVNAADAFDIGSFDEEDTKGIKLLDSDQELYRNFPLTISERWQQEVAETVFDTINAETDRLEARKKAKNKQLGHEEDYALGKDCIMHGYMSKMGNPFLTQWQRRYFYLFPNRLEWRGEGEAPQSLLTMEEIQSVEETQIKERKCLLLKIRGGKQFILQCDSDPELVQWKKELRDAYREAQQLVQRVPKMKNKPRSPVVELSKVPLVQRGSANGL
Chain of Integrin beta-1 (Homo sapiens) + Integrin alpha-4 (Homo sapiens) (P05556 whole entry, looked up): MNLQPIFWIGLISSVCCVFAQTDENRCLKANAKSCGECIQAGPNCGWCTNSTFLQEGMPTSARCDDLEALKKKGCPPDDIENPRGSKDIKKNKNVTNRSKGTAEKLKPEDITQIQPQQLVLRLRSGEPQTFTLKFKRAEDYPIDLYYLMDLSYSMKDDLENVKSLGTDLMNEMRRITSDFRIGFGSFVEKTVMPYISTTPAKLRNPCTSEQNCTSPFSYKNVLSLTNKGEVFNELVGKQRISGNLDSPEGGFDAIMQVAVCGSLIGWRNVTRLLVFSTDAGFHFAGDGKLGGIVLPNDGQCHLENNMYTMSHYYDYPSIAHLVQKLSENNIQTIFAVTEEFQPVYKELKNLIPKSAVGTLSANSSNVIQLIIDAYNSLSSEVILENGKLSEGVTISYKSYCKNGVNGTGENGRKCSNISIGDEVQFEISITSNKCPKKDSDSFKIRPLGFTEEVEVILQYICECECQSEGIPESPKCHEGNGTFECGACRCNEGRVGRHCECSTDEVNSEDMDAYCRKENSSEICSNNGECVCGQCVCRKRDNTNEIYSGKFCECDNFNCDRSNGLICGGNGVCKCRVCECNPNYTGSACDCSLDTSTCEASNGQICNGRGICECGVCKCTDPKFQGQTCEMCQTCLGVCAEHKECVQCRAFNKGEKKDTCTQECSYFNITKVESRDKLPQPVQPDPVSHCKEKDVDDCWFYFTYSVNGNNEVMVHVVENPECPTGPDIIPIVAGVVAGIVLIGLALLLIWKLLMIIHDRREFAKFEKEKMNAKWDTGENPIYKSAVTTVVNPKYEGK
Chain of Integrin beta-1 (Homo sapiens) + Integrin alpha-4 (Homo sapiens) (P13612 whole entry, looked up): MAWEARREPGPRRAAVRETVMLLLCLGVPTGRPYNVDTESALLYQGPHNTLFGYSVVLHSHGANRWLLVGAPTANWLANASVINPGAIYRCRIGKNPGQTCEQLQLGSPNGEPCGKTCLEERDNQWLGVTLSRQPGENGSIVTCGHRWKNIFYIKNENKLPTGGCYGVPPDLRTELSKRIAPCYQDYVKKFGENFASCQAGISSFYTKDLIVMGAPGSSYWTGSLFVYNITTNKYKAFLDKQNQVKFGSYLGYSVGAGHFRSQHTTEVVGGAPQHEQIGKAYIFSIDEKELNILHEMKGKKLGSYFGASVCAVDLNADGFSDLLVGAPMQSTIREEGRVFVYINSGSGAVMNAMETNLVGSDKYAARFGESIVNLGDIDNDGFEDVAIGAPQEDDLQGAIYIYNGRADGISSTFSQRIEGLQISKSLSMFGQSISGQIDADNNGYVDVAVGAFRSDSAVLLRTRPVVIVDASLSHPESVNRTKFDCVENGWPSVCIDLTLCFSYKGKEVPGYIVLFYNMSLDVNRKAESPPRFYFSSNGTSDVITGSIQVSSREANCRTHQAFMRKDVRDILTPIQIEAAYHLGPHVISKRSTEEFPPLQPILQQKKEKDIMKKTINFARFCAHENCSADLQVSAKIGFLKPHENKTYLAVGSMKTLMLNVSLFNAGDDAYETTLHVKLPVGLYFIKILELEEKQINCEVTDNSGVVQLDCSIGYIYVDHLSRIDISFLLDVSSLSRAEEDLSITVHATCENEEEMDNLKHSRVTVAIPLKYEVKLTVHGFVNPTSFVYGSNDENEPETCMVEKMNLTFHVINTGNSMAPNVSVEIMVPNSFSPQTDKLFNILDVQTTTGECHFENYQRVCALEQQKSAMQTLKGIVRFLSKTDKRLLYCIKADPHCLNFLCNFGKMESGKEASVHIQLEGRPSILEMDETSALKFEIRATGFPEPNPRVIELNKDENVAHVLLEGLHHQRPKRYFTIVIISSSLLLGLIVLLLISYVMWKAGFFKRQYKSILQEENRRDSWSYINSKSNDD
Chain of ATP-binding cassette sub-family B member 6 (Homo sapiens) (Q9NP58 whole entry, looked up): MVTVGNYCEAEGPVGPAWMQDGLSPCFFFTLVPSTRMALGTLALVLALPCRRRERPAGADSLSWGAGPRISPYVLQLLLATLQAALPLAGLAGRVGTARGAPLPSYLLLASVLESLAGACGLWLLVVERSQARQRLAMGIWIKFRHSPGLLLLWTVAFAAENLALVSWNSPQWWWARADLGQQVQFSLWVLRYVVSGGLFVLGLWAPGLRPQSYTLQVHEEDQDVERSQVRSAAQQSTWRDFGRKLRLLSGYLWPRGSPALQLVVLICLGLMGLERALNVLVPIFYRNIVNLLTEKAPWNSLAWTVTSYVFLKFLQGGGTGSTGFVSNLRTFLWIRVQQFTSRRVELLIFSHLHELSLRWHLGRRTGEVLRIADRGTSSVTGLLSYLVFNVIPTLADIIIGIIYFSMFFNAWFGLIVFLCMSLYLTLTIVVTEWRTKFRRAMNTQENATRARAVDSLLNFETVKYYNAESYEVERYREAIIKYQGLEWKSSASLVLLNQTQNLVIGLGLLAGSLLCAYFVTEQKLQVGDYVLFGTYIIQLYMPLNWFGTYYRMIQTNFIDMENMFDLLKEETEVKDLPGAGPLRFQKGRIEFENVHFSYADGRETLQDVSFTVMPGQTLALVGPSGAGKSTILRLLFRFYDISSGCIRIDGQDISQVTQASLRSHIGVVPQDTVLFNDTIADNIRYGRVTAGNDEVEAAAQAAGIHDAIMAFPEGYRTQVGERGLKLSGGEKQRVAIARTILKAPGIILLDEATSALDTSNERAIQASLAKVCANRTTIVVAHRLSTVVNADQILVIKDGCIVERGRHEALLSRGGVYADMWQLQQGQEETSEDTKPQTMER
Chain of AP-2 complex subunit beta (Homo sapiens) (P63010 whole entry, looked up, the tested form may be a part, one chain of several): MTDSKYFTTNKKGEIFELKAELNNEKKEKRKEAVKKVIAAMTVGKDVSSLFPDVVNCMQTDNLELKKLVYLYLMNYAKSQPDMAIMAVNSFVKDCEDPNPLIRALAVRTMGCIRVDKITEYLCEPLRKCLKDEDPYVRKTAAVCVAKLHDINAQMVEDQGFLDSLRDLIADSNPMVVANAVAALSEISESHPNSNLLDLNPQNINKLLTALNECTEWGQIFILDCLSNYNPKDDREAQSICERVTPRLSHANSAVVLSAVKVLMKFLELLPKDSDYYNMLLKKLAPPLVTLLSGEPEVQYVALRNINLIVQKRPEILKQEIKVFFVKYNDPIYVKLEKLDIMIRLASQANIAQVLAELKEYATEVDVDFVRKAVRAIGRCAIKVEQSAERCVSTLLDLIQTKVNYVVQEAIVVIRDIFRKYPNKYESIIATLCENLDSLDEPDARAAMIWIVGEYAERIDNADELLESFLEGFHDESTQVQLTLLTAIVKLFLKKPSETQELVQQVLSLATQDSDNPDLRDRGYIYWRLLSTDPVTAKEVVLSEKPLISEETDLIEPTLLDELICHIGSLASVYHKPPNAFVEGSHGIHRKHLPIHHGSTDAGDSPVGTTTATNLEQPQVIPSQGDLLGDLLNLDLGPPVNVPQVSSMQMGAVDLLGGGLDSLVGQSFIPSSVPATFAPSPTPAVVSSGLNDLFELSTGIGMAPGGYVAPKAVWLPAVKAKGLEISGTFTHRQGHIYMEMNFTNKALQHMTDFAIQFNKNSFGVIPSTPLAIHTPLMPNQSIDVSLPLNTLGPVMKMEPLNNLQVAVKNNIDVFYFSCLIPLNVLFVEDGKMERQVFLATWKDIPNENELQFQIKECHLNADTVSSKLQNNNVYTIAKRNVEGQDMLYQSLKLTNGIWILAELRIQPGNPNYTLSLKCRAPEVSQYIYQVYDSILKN

Turning to `COc1ccccc1C(=O)c1cc2ccc(O)cc2oc1=O`, the percent of DMSO control GFP in assay [1] is 103% (inactive). Further, the figures for the GFP response vs DMSO in [2] and in assay [4] were 110% (inactive) and 100% (inactive), respectively. Moreover, the percent response of DMSO control in [3] is 105% (inactive). For the same compound, in assay [5], the GFP response, % of DMSO was 100% (inactive). In addition, the double positive events in assay [6] came out at 57.1%. In addition, the vesicle binding response in assay [6] was 147% (inactive). Besides, the inhibition in [7] is 12.8% (inactive); in assay [10], -2.87% (inactive); in [14], -208% (inactive). The superoxide response (% of plate) in assay [8] is 99.2% (inactive). In addition, the aptamer binding inhibition in assay [9] was 1% (inactive). In addition, the response in assay [11] is 5.05% (inactive). In assay [12], the binding (% of control) is 104% (inactive). Besides, in assay [13], the efflux inhibition (fraction of control) was 0.03 (inactive). The differentiation response in assay [15] is -14.7% (inactive).
Take `Cc1ccc2[nH]c3c(c2c1)CN(C)CC3`: the percent of DMSO control GFP in [1] is 102% (inactive). For the same compound, the values for the GFP response vs DMSO in assay [2] and in [4] were 107% (inactive) and 97.4% (inactive), respectively. Further, the percent response of DMSO control in assay [3] is 97.9% (inactive). In [5], the GFP response, % of DMSO is 100% (inactive). Moreover, in assay [6], the double positive events amounted to 63.4%. For the same compound, the vesicle binding response in assay [6] is 188% (inactive). The inhibition is 9.09% (inactive) in assay [7], 15.9% (inactive) in assay [10] and 12% (inactive) in assay [14]. In addition, in assay [8], the superoxide response (% of plate) is 99.8% (inactive). Besides, the aptamer binding inhibition in [9] is 5% (inactive). Besides, the response in [11] is -3.83% (inactive). In [12], the binding (% of control) is 105% (inactive). The efflux inhibition (fraction of control) in assay [13] is -0.09 (inactive). The differentiation response in [15] is -8.27% (inactive).
On to `CCOC(=O)NN1C(=O)c2ccccc2NC1c1ccc(OC)c(OC)c1` (stereo not given), for which, in [1], the percent of DMSO control GFP was 95.1% (inactive). Besides, the GFP response vs DMSO in [2] and in assay [4] was 103% (inactive) each time. In [3], the percent response of DMSO control was 95.9% (inactive). Also, the GFP response, % of DMSO in [5] is 99.6% (inactive). Further, the double positive events in assay [6] is 64.4%. In addition, the vesicle binding response in assay [6] is 121% (inactive). Further, the inhibition was 7.22% (inactive) in [7], -4.55% (inactive) in assay [10] and 14% (inactive) in [14]. Moreover, the superoxide response (% of plate) in [8] was 99.5% (inactive). For the same compound, the aptamer binding inhibition in [9] was 2% (inactive). For the same compound, the response in [11] is -6.37% (inactive). The binding (% of control) in assay [12] is 102% (inactive). The efflux inhibition (fraction of control) in assay [13] is -0.05 (inactive). Besides, in assay [15], the differentiation response was 46.6% (inactive).
As for `Clc1ccc2c(c1)C(N1CCNCC1)=Nc1ccccc1O2`, in assay [1], the percent of DMSO control GFP is 107% (inactive). For the same compound, the GFP response vs DMSO in [2] was 106% (inactive); in [4], 101% (inactive). Also, the percent response of DMSO control in assay [3] is 109% (inactive). Besides, the GFP response, % of DMSO in [5] is 105% (inactive). In assay [6], the double positive events came out at 64%. Further, in [6], the vesicle binding response is 200% (inactive). Moreover, the inhibition was -42.2% (inactive) in assay [7], 24.4% (inactive) in assay [10] and 7% (inactive) in assay [14]. Moreover, the superoxide response (% of plate) in [8] is 103% (inactive). In addition, the aptamer binding inhibition in assay [9] is -1% (inactive). For the same compound, in assay [11], the response is -1.95% (inactive). Also, the binding (% of control) in [12] is 101% (inactive). The efflux inhibition (fraction of control) in assay [13] was -0.47 (inactive). In addition, the differentiation response in assay [15] was -8.27% (inactive).
Regarding `O=C(O)c1ccccc1O`, the percent of DMSO control GFP in assay [1] was 101% (inactive). The results for the GFP response vs DMSO in assay [2] and in assay [4] were 101% (inactive) and 97.4% (inactive), respectively. In addition, the percent response of DMSO control in [3] was 96.9% (inactive). For the same compound, the GFP response, % of DMSO in [5] is 98.8% (inactive). The same compound displayed a double positive events in assay [6] of 59%. In addition, the vesicle binding response in [6] is 178% (inactive). In addition, the inhibition was 15.6% (inactive) in [7], 0.05% (inactive) in assay [10] and 0% (inactive) in assay [14]. The superoxide response (% of plate) in assay [8] was 100% (inactive). The aptamer binding inhibition in [9] is 3% (inactive). The response in assay [11] was -0.04% (inactive). For the same compound, the binding (% of control) in assay [12] is 104% (inactive). Also, the efflux inhibition (fraction of control) in [13] was 0.44 (active). For the same compound, the differentiation response in assay [15] is -9.89% (inactive).

As a reminder, the inhibition is the drop in the measured response relative to a control, in per cent.
